Reference: PubChem BioAssay (NCI)
The panel holds about 83,000 compounds, 20% with a hit somewhere; the sample as a whole holds those more often.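 Interpretation: 100, growth as untreated; towards 0, rising growth inhibition; 0, no net growth; 0 to -100, cell death. Compounds scoring below 10 were considered active.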 Unmarked numbers belong to inactive results. Active and inactive are the calls of the source.

What was measured:
Assay in all cases: NCI-60 one-dose screen, 48 h (100 = growth as untreated, 0 = no growth, -100 = all killed)
Conditions in all cases: 10 µM unless noted
NCI-H23 lung = tested on: NCI-H23 lung
NCI-H226 lung = tested on: NCI-H226 lung
NCI-H322M lung = tested on: NCI-H322M lung
HOP-62 NSCLC = tested on: HOP-62 NSCLC
NCI-H460 lung = tested on: NCI-H460 lung
A549/ATCC NSCLC = tested on: A549/ATCC NSCLC
786-0 renal = tested on: 786-0 renal
COLO 205 colon = tested on: COLO 205 colon
DU-145 prostate = tested on: DU-145 prostate
K-562 leukemia = tested on: K-562 leukemia
MALME-3M melanoma = tested on: MALME-3M melanoma
MDA-MB-231 breast = tested on: MDA-MB-231 breast
RXF 393 renal = tested on: RXF 393 renal
SF-268 CNS = tested on: SF-268 CNS
SF-295 CNS = tested on: SF-295 CNS
SF-539 CNS = tested on: SF-539 CNS
UACC-257 melanoma = tested on: UACC-257 melanoma
M14 melanoma = tested on: M14 melanoma
HCT-15 colon = tested on: HCT-15 colon
NCI-H522 lung = tested on: NCI-H522 lung

SMILES	growth (NCI-H23 lung)	growth (NCI-H226 lung)	growth (NCI-H322M lung)	growth (HOP-62 NSCLC)	growth (NCI-H460 lung)	growth (A549/ATCC NSCLC)	growth (786-0 renal)	growth (COLO 205 colon)	growth (DU-145 prostate)	growth (K-562 leukemia)	growth (MALME-3M melanoma)	growth (MDA-MB-231 breast)	growth (RXF 393 renal)	growth (SF-268 CNS)	growth (SF-295 CNS)	growth (SF-539 CNS)	growth (UACC-257 melanoma)	growth (M14 melanoma)	growth (HCT-15 colon)	growth (NCI-H522 lung)
O=C(CSCC(=O)N/N=C/c1ccccc1O)N/N=C\c1ccccc1O	40.8%	39.4%	15.7%	25.3%	14.2%	38.1%	5.14% (active)	17.2%	37.1%	10.8%	2.43% (active)	42.7%	44.8%	28.9%	35.5%	25.6%	25.6%	-4.57% (active)	22.9%	
CCCCCCCC/C=C/CCCCCCCC1=NC(C)(C)CN1CC(C)O (stereo not drawn)	67%	89.6%	53.9%	36.5%	-34.9% (active)	27.9%	59%	-91.3% (active)	69.2%		68.5%	30.5%	14.7%	55.5%	32.4%	29.2%	87.2%	31.8%	18.3%	
O=C(Cn1ccnc1)NC(c1ccccc1)c1ccccc1	94.8%	100%	98.7%		103%	105%	103%	109%	112%	98.6%	104%	99.6%	104%	97.7%	97.6%	86.2%	104%	102%	101%	93.2%
Cn1c(=O)c2nc(SCc3ccccc3)n(C)c2n(C)c1=O	108%	102%	109%	107%	109%	99.2%	109%	104%	117%	103%	143%	97.7%	112%	106%	117%	101%	111%	107%	98.8%	
Cn1cnc([N+](=O)[O-])c1S(=O)(=O)Oc1ccc(Cl)cc1	96%	97.8%	104%	92.3%	103%	96%	94.4%	-90% (active)	81.5%	16.1%	-70.4% (active)	65.4%	81.8%	93%	94.5%	81.4%	57%	61%	59%	
O=C(O)C(=O)O	15.2%	96.6%	95.2%	108%	111%		96.9%	108%	99.6%	116%	108%	102%		108%	110%	94.8%			95%	33.1%
COc1cc(C2C=C(c3ccc(C)cc3)Nc3nc(SC)[nH]c(=O)c32)ccc1Oc1ccnc2cc(Cl)ccc12 (stereo not drawn)	80.7%	79.7%	84%		70.2%	63.1%	85.1%	101%	64.5%	75.6%	80.1%	73.6%	83.4%	59.6%	70.1%	100%	62.7%	85.1%	64%	75%
C=C(C[C@@](O)(C(=O)Oc1ccccc1)C(=O)C1CCCCC1)c1ccccc1	103%	108%	112%		107%	92.2%	98.9%	120%	110%	107%	101%	99.9%	91.4%	99.6%	100%	98.4%	92.8%	106%	109%	91.8%
O=C(Nc1nc(-c2ccc(Cl)cc2)cs1)c1cc(O)c(O)c(O)c1	42.2%	74.9%	60.8%		10.2%	25.2%	11.5%	77.6%	35.8%	7.99% (active)		36%		26.7%	31.2%	5.36% (active)	42.7%	23.2%	18.8%	-34.9% (active)
COc1cc2c(cc1OCCCOc1ccc(-c3cc4ccccc4c4ccccc34)cc1)N=C[C@@H]1CCCN1C2=O	-39.3% (active)	-78.7% (active)	-69.4% (active)		-45.2% (active)	-17.4% (active)	-79.9% (active)	-0.637% (active)	-35.6% (active)	10.5%	-57.9% (active)	-71.2% (active)	-49.6% (active)	-61.2% (active)	-64.6% (active)	-57.6% (active)		-34.2% (active)	-64% (active)	-43.9% (active)
OC(c1cc(C(F)(F)F)nc2c(C(F)(F)F)cccc12)C1CCCCN1 (stereo not drawn)	78.4%	73.1%	64.8%		13.8%		56.7%	29.3%	78.8%	14.7%	100%	47.1%		47.9%	88.2%	82.8%		76%	77.5%	-4.33% (active)
Cc1ccc(NC(=O)Nc2ccc(-c3cccnc3)cc2N2CCC(CO)CC2)cc1	4.01% (active)	54%	34.3%		29.1%	7.01% (active)	-8.69% (active)	31.5%	29.8%	9.37% (active)	25.5%	9.31% (active)	-34.8% (active)	36.5%	40.1%	1.34% (active)	24.3%	27.1%	20.2%	9.32% (active)
CCC(O)C(C)(C)C (stereo not drawn)	102%	106%	127%		105%	94.2%	111%	114%	108%	108%	117%	117%	111%	113%	97%	113%	99.3%	105%	102%	106%
COC(=O)[C@]1(C(C)C)N[C@H](c2cn(-c3ccccc3)nc2-c2ccccc2)[C@@H]2C(=O)N(c3ccc(Cl)cc3)C(=O)[C@@H]21	92.9%	105%	99.1%		105%	101%	81.9%	106%	111%		107%	105%	113%	90.8%	106%		107%	87.6%	96%	81.4%
C[n+]1ccc(C#N)c2ccccc21	94.7%	93.3%	98%		109%	106%	90.2%	48.8%	91.8%	84.8%	26.7%	101%	78.8%	92%		99.5%	110%	98.6%	88.4%	68.2%
O=C(/C=C/c1cc2ccccc2[nH]c1=O)c1ccc(O)cc1	56.9%	98.7%	51.8%		1.97% (active)		62.6%	105%	-44.1% (active)	5.94% (active)	83.7%	59.5%	0.37% (active)	20.4%	54%	23.3%	92.6%	76%	35.2%	-44.1% (active)
COc1ccc(COC(C)=O)cc1	113%	104%	112%		111%	100%	99.4%	127%	110%	103%		125%	108%	101%	116%	107%	109%	108%	97.6%	118%
